# Literature values in PubChem BioAssay AID977611.
# The campaign covered roughly 3,900 compounds. About 3,900 (100%) were called active. The limit is not given here; nearly all actives have Kd up to about 4200 µM. So high a share suggests a set chosen from earlier hits. The list shows a part of the results. Numbered stars: 1 amine (or outer) side, 2 acyl side, 3 side chain; on linkers, the order of the positions; unused ones are H or OH. Starred links: 1 amine or outer side, 2 acyl side, 3 side chain; linkers in the order of their positions; H or OH if unused. Where a SMILES comes first, the peptide text is derived from it. Non-standard residues stand in square brackets, D forms with d. Square brackets hold non-standard residues; d marks the D form. Residues, ends and D or L forms follow the SMILES beside them. Peptide text beside a SMILES is read from it. [ ]: non-standard residue; d: D form. X1 = O=C([C@H](Cc1ccc(O[P+](O)(O)O)cc1)N[*:1])[*:2]; Orn(CH(NH2)2) = NC(N)NCCC[C@H](N)C(=O)O; Pro(4,5-dehydro) = O=C(O)[C@@H]1CC=CN1
# Assay: PubChem AID 977611
# Conditions: PDB protein-ligand complexes, literature Kd
compound,measurement,setting,value
N#CCCNc1nonc1-c1nc2ccccc2n1CC(=O)c1ccc(N)cc1,Kd,"protein: Tubulin, PDB entry 4o2a",1800 nM (active)
CC(C)[C@H](NC(=O)[C@H](CCCNC(N)N)NC(=O)[C@@H](NC(=O)[C@@H]1CCCN1)[C@@H](C)O)C(=O)N[C@@H](CO)C(=O)N[C@@H](CO[P+](O)(O)O)C(=O)N1CCC[C@H]1C(=O)N[C@H](C(=O)N[C@@H](Cc1ccccc1)C(=O)NCC(=O)N[C@@H](C)C(=O)N[C@H](C(=O)O)[C@@H](C)O)C(C)C,Kd,"protein: Breast cancer type 1 susceptibility protein, PDB entry 1y98",3700 nM (active)
CC(C)C[C@H](NC(=O)[C@@H]1CCCN1C(=O)CNC(=O)[C@H](Cc1ccccc1)NC(=O)[C@@H](N)CC(=O)O)C(=O)N[C@H](C(=O)NCC(=O)N[C@@H](C)C(=O)O)C(C)C (H-DFGPLVGA-OH),Kd,"protein: ?-adaptin ear domain of GGA3, PDB entry 1p4u",5000 nM (active)
CC[C@H](C)[C@H](N)C(=O)N[C@@H](CO)C(=O)N[C@@H](CCCNC(N)N)C(=O)N[C@@H](CO)C(=O)N[C@H](C(=O)N[C@@H](CO[P+](O)(O)O)C(=O)N1CCC[C@H]1C(=O)N[C@H](C(=O)N[C@@H](Cc1ccccc1)C(=O)N[C@@H](CC(N)=O)C(=O)N[C@@H](CCCCN)C(=O)N[C@@H](CCC(N)=O)C(=O)O)[C@@H](C)O)[C@@H](C)O,Kd,"protein: Breast cancer type 1 susceptibility protein, PDB entry 1t29",900 nM (active)
CSCC[C@H](NC(=O)[C@@H]1CCCN1C(=O)[C@H](Cc1ccc(O)cc1)NC(=O)[C@@H](N)Cc1ccccc1)C(=O)N[C@@H](CC(C)C)C(=O)N[C@@H](CCCNC(N)N)C(=O)N[C@@H](Cc1ccc(O)cc1)C(=O)N[C@H](C(=O)N[C@@H](CC(N)=O)C(=O)NCC(=O)N1CCC[C@H]1C(=O)N1CCC[C@H]1C(=O)N1CCC[C@H]1C(=O)N[C@H](C(=O)O)[C@@H](C)O)[C@@H](C)O (H-FYPML[Orn(CH(NH2)2)]YTNGPPPT-OH),Kd,"protein: SUN domain-containing protein 2, PDB entry 4fi9",45.6 nM (active)
NC(N)NCCC[C@H](N)C(=O)N[C@@H](CO)C(=O)N[C@@H](Cc1ccccc1)C(=O)N[C@@H](CO[P+](O)(O)O)C(=O)N[C@@H](CCC(=O)O)C(=O)N1CCC[C@H]1C(=O)N[C@@H](Cc1ccccc1)C(=O)NCC(=O)O,Kd,"protein: 14-3-3 protein epsilon, PDB entry 3ual",1550 nM (active)
CSCC[C@H](NC(=O)[C@@H]1CCCN1C(=O)[C@H](CC(N)=O)NC(=O)[C@@H]1CCCN1C(=O)[C@H](Cc1cnc[nH]1)NC(=O)[C@@H](N)CC(C)C)C(=O)N[C@@H](Cc1ccc(O[P+](O)(O)O)cc1)C(=O)N[C@@H](C)C(=O)N[C@@H](CCCNC(N)N)C(=O)O (H-LHPNPM[X1]A[Orn(CH(NH2)2)]-OH),Kd,"protein: Protein Dok7(PH-PTB), PDB entry 3ml4",4700 nM (active)
CC[C@H](C)[C@H](NC(=O)[C@H](CCCNC(N)N)NC(=O)[C@H](CC(N)=O)NC(=O)[C@H](Cc1ccccc1)NC(=O)[C@@H](NC(=O)[C@@H]1CCCN1C(=O)[C@H](CC(C)C)NC(=O)[C@H](CCCNC(N)N)NC(=O)[C@@H](N)CCCNC(N)N)[C@@H](C)CC)C(=O)N[C@@H](CO)C(=O)N[C@H](C(=O)N[C@@H](CO)C(=O)O)C(C)C (H-[Orn(CH(NH2)2)][Orn(CH(NH2)2)]LPIFN[Orn(CH(NH2)2)]ISVS-OH),Kd,"protein: CCR4-NOT transcription complex subunit 1, PDB entry 4j8s",2000 nM (active)
C[C@H](N)C(=O)N[C@@H](CS)C(=O)N[C@@H](CO[P+](O)(O)O)C(=O)N1CCC[C@H]1C(=O)N[C@@H](CCC(N)=O)C(=O)N[C@@H](Cc1ccccc1)C(=O)NCC(=O)O,Kd,"protein: Breast cancer type 1 susceptibility protein, PDB entry 4igk",28200 nM (active)
CC(C)C[C@H](NC(=O)CNC(=O)[C@H](CC(N)=O)NC(=O)[C@@H](N)Cc1ccccc1)C(=O)N[C@H](C(=O)N[C@@H](CO[P+](O)(O)O)C(=O)N1CCC[C@H]1C(=O)N[C@@H](CCC(N)=O)C(=O)N[C@@H](CCCNC(N)N)C(=O)N[C@@H](CO[P+](O)(O)O)C(=O)O)[C@@H](C)O,Kd,"protein: Saccharomyces cerevisiae Skp1 and Cdc4 (263-744), PDB entry 3v7d",410 nM (active)
CC(C)C[C@H](NC(=O)[C@H](CCCNC(N)N)NC(=O)[C@H](Cc1ccccc1)NC(=O)[C@@H](N)CC(C)C)C(=O)N[C@@H](CCCNC(N)N)C(=O)N[C@@H](Cc1c[nH]cn1)C(=O)N[C@@H](Cc1ccccc1)C(=O)N1CCC[C@H]1C(=O)N[C@@H](CS)C(=O)NCC(=O)N[C@@H](CC(N)=O)C(=O)N[C@H](C(=O)N[C@@H](CC(N)=O)C(=O)N[C@@H](Cc1ccc(O)cc1)C(=O)NCC(=O)N[C@@H](Cc1ccc(O)cc1)C(=O)N[C@@H](CCC(N)=O)C(=O)N[C@@H](CCC(N)=O)C(=O)N[C@@H](CCC(N)=O)C(=O)O)C(C)C (HELM PEPTIDE1{L.F.[NC(N)NCCC[C@H](N[*:1])C(=O)[*:2]].L.[NC(N)NCCC[C@H](N[*:1])C(=O)[*:2]].H.F.P.C.G.N.V.N.Y.G.Y.Q.Q.Q}$$$$V2.0),Kd,"protein: PTB domain of SNT-2, PDB entry 2kup",200 nM (active)
C[C@H](NC(=O)[C@H](CCC(=O)O)NC(=O)[C@@H]1CCCN1C(=O)[C@H](Cc1ccccc1)NC(=O)[C@@H](NC(=O)[C@@H]1CCCN1C(=O)[C@H](CO[P+](O)(O)O)NC(=O)[C@H](CCC(N)=O)NC(=O)[C@@H]1CCCN1)[C@@H](C)O)C(=O)NCC(=O)O,Kd,"protein: Breast cancer type 1 susceptibility protein(BRCA1), PDB entry 3coj",5200 nM (active)
CC(C)[C@H](NC(=O)[C@@H]1CCCN1C(=O)[C@H](CO[P+](O)(O)O)NC(=O)[C@@H](N)CCCNC(N)N)C(=O)N[C@@H](Cc1ccccc1)C(=O)N[C@@H](CO)C(=O)O,Kd,"protein: Breast cancer type 1 susceptibility protein, PDB entry 4ifi",3340 nM (active)
"CC(C)C[C@H](NC(=O)[C@H](CC(C)C)NC(=O)[C@H](CCC(=O)O)NC(=O)[C@@H]1CC=CN1C(=O)[C@H](C)NC(=O)[C@@H]1CCCN1)C(=O)NCC(=O)O (H-PA[Pro(4,5-dehydro)]ELLG-OH)",Kd,"protein: anti-hinge rabbit antibody 2095-2, PDB entry 4o4y",15.5 nM (active)
CC(C)C[C@H](NC(=O)[C@H](CC(N)=O)NC(=O)[C@H](Cc1ccccc1)NC(=O)[C@@H](N)CO)C(=O)N[C@@H](C)C(=O)N1CCC[C@H]1C(=O)N[C@@H](CC(C)C)C(=O)NCC(=O)N[C@@H](CCCNC(N)N)C(=O)N[C@@H](CCCNC(N)N)C(=O)N[C@@H](CCCNC(N)N)C(=O)N[C@H](C(=O)N[C@@H](CCC(N)=O)C(=O)N[C@@H](CO)C(=O)N[C@@H](CCC(N)=O)C(=O)O)C(C)C (H-SFNLAPLG[Orn(CH(NH2)2)][Orn(CH(NH2)2)][Orn(CH(NH2)2)]VQSQ-OH),Kd,"protein: Telomeric repeat-binding factor 2(TRF2 TRFH domain), PDB entry 3bu8",120 nM (active)
CC[C@H](C)[C@H](NC(=O)[C@@H](NC(=O)[C@@H](N)CC(C)C)C(C)C)C(=O)N[C@@H](C)C(=O)NCC(=O)N[C@@H](CC(N)=O)C(=O)N1CCC[C@H]1C(=O)N[C@@H](C)C(=O)N[C@@H](Cc1ccc(O[P+](O)(O)O)cc1)C(=O)N[C@@H](CCCNC(N)N)C(=O)N[C@@H](CO)C(=O)O (H-LVIAGNPA[X1][Orn(CH(NH2)2)]S-OH),Kd,"protein: PTB domain of insulin receptor substrate-1(IRS-1), PDB entry 1irs",6000 nM (active)
